# “And” between values parts separate entries of the source, which are not always exact repeats. Equal values may be shown once. About 2,000 (36%) of roughly 5,500 compounds were called active. About 18% were inconclusive and are not listed. This is one part of the list. Unmarked numbers belong to inactive results. Rule as the data show it: active = normalized growth mostly below about 0.91 (no sharp cut-off); inconclusive = no clear call, values can overlap the other calls; inactive = mostly above about 0.92.
# Experiment: chemical genetic growth profiling, strain panel (AID 1159580);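 also: tested at 20 µM; growth read once vehicle control cultures reached saturation at 30 °C; 1 = growth at the plate median or of vehicle wells; lower values mean less growth of the strain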
# Conditions: growth OD
structure (smiles),measurement,setting,value
NC1(C(=O)O)CCC1,normalized growth,"S. cerevisiae deletion strains, locus YAL013W, strain DEP1, active compounds read low",0.911
same,normalized growth,"S. cerevisiae deletion strains, locus YBR021W, strain FUR4, active compounds read low",0.992
same,normalized growth,"S. cerevisiae deletion strains, locus YBR229C, strain ROT2, active compounds read low",1.01
same,normalized growth,"S. cerevisiae deletion strains, locus YCL029C, strain bik1, active compounds read low",0.997
same,normalized growth,"S. cerevisiae deletion strains, locus YDL035C, strain GPR1, active compounds read low",0.956
same,normalized growth,"S. cerevisiae deletion strains, locus YDL074C, strain BRE1, active compounds read low",0.836
same,normalized growth,"S. cerevisiae deletion strains, locus YDL101C, strain DUN1, active compounds read low",0.992
same,normalized growth,"S. cerevisiae deletion strains, locus YDL134C, strain PPH21, active compounds read low",1.01
same,normalized growth,"S. cerevisiae deletion strains, locus YDL185W, strain tfp1, active compounds read low",0.974
same,normalized growth,"S. cerevisiae deletion strains, locus YDL192W, strain arf1, active compounds read low",0.974
same,normalized growth,"S. cerevisiae deletion strains, locus YDR101C, strain arx1, active compounds read low",0.966
same,normalized growth,"S. cerevisiae deletion strains, locus YDR150W, strain NUM1, active compounds read low",1
same,normalized growth,"S. cerevisiae deletion strains, locus YDR162C, strain NBP2, active compounds read low",0.99
same,normalized growth,"S. cerevisiae deletion strains, locus YDR318W, strain mcm21, active compounds read low",0.963
same,normalized growth,"S. cerevisiae deletion strains, locus YDR388W, active compounds read low",0.988
same,normalized growth,"S. cerevisiae deletion strains, locus YDR502C, strain sam2, active compounds read low",0.936
same,normalized growth,"S. cerevisiae deletion strains, locus YEL061C, strain CIN8, active compounds read low",1
same,normalized growth,"S. cerevisiae deletion strains, locus YER110C, active compounds read low",0.959
same,normalized growth,"S. cerevisiae deletion strains, locus YER155C, strain BEM2, active compounds read low",1.03
same,normalized growth,"S. cerevisiae deletion strains, locus YER167W, strain BCK2, active compounds read low",0.952
same,normalized growth,"S. cerevisiae deletion strains, locus YGL078C, strain dbp3, active compounds read low",0.996
same,normalized growth,"S. cerevisiae deletion strains, locus YGL086W, strain mad1, active compounds read low",0.955
same,normalized growth,"S. cerevisiae deletion strains, locus YGL248W, strain PDE1, active compounds read low",1.01
same,normalized growth,"S. cerevisiae deletion strains, locus YGR078C, strain PAC10, active compounds read low",0.868
same,normalized growth,"S. cerevisiae deletion strains, locus YGR135W, strain pre9, active compounds read low",0.915
same,normalized growth,"S. cerevisiae deletion strains, locus YGR229C, strain SMI1, active compounds read low",0.717 (active)
same,normalized growth,"S. cerevisiae deletion strains, locus YGR252W, strain gcn5, active compounds read low",0.894
same,normalized growth,"S. cerevisiae deletion strains, locus YHR030C, strain SLT2, active compounds read low",0.996 and 1
same,normalized growth,"S. cerevisiae deletion strains, locus YHR079C, strain IRE1 (second series), active compounds read low",0.982
same,normalized growth,"S. cerevisiae deletion strains, locus YHR079C, strain IRE1, active compounds read low",1.01
same,normalized growth,"S. cerevisiae deletion strains, locus YHR094C, strain hxt1, active compounds read low",0.992
same,normalized growth,"S. cerevisiae deletion strains, locus YHR129C, strain ARP1, active compounds read low",0.971
same,normalized growth,"S. cerevisiae deletion strains, locus YHR200W, strain rpn10, active compounds read low",0.968
same,normalized growth,"S. cerevisiae deletion strains, locus YIL066C, strain RNR3, active compounds read low",0.966
same,normalized growth,"S. cerevisiae deletion strains, locus YIL073C, strain SPO22, active compounds read low",0.895
same,normalized growth,"S. cerevisiae deletion strains, locus YIL125W, strain kgd1, active compounds read low",0.996
same,normalized growth,"S. cerevisiae deletion strains, locus YIR030C, strain dcg1, active compounds read low",0.988
same,normalized growth,"S. cerevisiae deletion strains, locus YJL095W, strain BCK1, active compounds read low",0.88 and 0.998
same,normalized growth,"S. cerevisiae deletion strains, locus YJL134W, strain LCB3, active compounds read low",0.997
same,normalized growth,"S. cerevisiae deletion strains, locus YJL168C, strain set2, active compounds read low",0.978
same,normalized growth,"S. cerevisiae deletion strains, locus YJL187C, strain SWE1 (second series), active compounds read low",0.997
same,normalized growth,"S. cerevisiae deletion strains, locus YJR043C, strain POL32, active compounds read low",0.83 (active)
same,normalized growth,"S. cerevisiae deletion strains, locus YJR066W, strain TOR1, active compounds read low",0.932
same,normalized growth,"S. cerevisiae deletion strains, locus YJR075W, strain HOC1, active compounds read low",0.891
same,normalized growth,"S. cerevisiae deletion strains, locus YKL009W, strain mrt4, active compounds read low",0.98
same,normalized growth,"S. cerevisiae deletion strains, locus YKL068W, active compounds read low",0.996
same,normalized growth,"S. cerevisiae deletion strains, locus YKL085W, strain MDH1 (second series), active compounds read low",1.01
same,normalized growth,"S. cerevisiae deletion strains, locus YKL085W, strain MDH1, active compounds read low",1.01
same,normalized growth,"S. cerevisiae deletion strains, locus YKL190W, strain CNB1, active compounds read low",0.981
same,normalized growth,"S. cerevisiae deletion strains, locus YKR001C, strain vps1, active compounds read low",0.92
same,normalized growth,"S. cerevisiae deletion strains, locus YLR039C, strain RIC1, active compounds read low",0.991
same,normalized growth,"S. cerevisiae deletion strains, locus YLR058C, strain SHM2, active compounds read low",1.01
same,normalized growth,"S. cerevisiae deletion strains, locus YLR102C, strain apc9, active compounds read low",0.986
same,normalized growth,"S. cerevisiae deletion strains, locus YLR113W, strain HOG1, active compounds read low",0.996
same,normalized growth,"S. cerevisiae deletion strains, locus YLR262C, strain YPT6, active compounds read low",1.1
same,normalized growth,"S. cerevisiae deletion strains, locus YLR268W, strain sec22, active compounds read low",0.951
same,normalized growth,"S. cerevisiae deletion strains, locus YLR330W, strain CHS5, active compounds read low",1
same,normalized growth,"S. cerevisiae deletion strains, locus YLR342W, strain FKS1 (second series), active compounds read low",0.955
same,normalized growth,"S. cerevisiae deletion strains, locus YLR371W, strain rom2, active compounds read low",0.995
same,normalized growth,"S. cerevisiae deletion strains, locus YLR418C, strain cdc73, active compounds read low",0.732 (active)
same,normalized growth,"S. cerevisiae deletion strains, locus YML016C, strain PPZ1, active compounds read low",0.994
same,normalized growth,"S. cerevisiae deletion strains, locus YML032C, strain rad52, active compounds read low",0.977
same,normalized growth,"S. cerevisiae deletion strains, locus YML124C, strain tub3, active compounds read low",0.994
same,normalized growth,"S. cerevisiae deletion strains, locus YMR078C, strain ctf18, active compounds read low",0.988
same,normalized growth,"S. cerevisiae deletion strains, locus YMR223W, strain ubp8, active compounds read low",0.935
same,normalized growth,"S. cerevisiae deletion strains, locus YMR263W, strain SAP30, active compounds read low",0.929
same,normalized growth,"S. cerevisiae deletion strains, locus YMR307W, strain GAS1, active compounds read low",0.986
same,normalized growth,"S. cerevisiae deletion strains, locus YNL067W, strain RPL9B, active compounds read low",0.952
same,normalized growth,"S. cerevisiae deletion strains, locus YNL128W, strain TEP1, active compounds read low",0.986
same,normalized growth,"S. cerevisiae deletion strains, locus YNL153C, strain GIM3, active compounds read low",0.883
same,normalized growth,"S. cerevisiae deletion strains, locus YNL183C, strain NPR1, active compounds read low",0.916
same,normalized growth,"S. cerevisiae deletion strains, locus YNL233W, strain BNI4, active compounds read low",0.92
same,normalized growth,"S. cerevisiae deletion strains, locus YNL250W, strain rad50, active compounds read low",0.948
same,normalized growth,"S. cerevisiae deletion strains, locus YNL271C, strain bni1, active compounds read low",0.966
same,normalized growth,"S. cerevisiae deletion strains, locus YNL298W, strain CLA4, active compounds read low",0.981
same,normalized growth,"S. cerevisiae deletion strains, locus YNL307C, strain MCK1, active compounds read low",0.894 (active)
same,normalized growth,"S. cerevisiae deletion strains, locus YNL322C, strain KRE1, active compounds read low",0.997
same,normalized growth,"S. cerevisiae deletion strains, locus YNR052C, strain pop2, active compounds read low",0.999
same,normalized growth,"S. cerevisiae deletion strains, locus YOL006C, strain TOP1, active compounds read low",0.934
same,normalized growth,"S. cerevisiae deletion strains, locus YOL012C, strain htz1",1.73
same,normalized growth,"S. cerevisiae deletion strains, locus YOL147C, strain pex11, active compounds read low",0.99
same,normalized growth,"S. cerevisiae deletion strains, locus YOR061W, strain CKA2, active compounds read low",1
same,normalized growth,"S. cerevisiae deletion strains, locus YOR069W, strain VPS5, active compounds read low",1
same,normalized growth,"S. cerevisiae deletion strains, locus YOR136W, strain idh2, active compounds read low",0.973
same,normalized growth,"S. cerevisiae deletion strains, locus YOR144C, strain elg1, active compounds read low",0.994
same,normalized growth,"S. cerevisiae deletion strains, locus YOR184W, strain ser1, active compounds read low",0.875
same,normalized growth,"S. cerevisiae deletion strains, locus YOR231W, strain MKK1, active compounds read low",0.989
same,normalized growth,"S. cerevisiae deletion strains, locus YOR316C, strain cot1, active compounds read low",0.987
same,normalized growth,"S. cerevisiae deletion strains, locus YPL055C, strain LGE1, active compounds read low",0.876
same,normalized growth,"S. cerevisiae deletion strains, locus YPL241C, strain CIN2, active compounds read low",0.998
same,normalized growth,"S. cerevisiae deletion strains, locus YPL256C, strain CLN2, active compounds read low",0.995
same,normalized growth,"S. cerevisiae deletion strains, locus YPR119W, strain clb2, active compounds read low",0.999
same,normalized growth,"S. cerevisiae deletion strains, locus YPR141C, strain kar3, active compounds read low",0.981
same,normalized growth,"S. cerevisiae deletion strains, locus YPR163C, strain tif3, active compounds read low",0.996
same,normalized growth,"S. cerevisiae deletion strains, locus YPR167C, strain met16, active compounds read low",0.992
same,normalized growth,"S. cerevisiae deletion strains, strain wtn01, active compounds read low",0.927
same,normalized growth,"S. cerevisiae strains, strain wild type, active compounds read low",0.925

# Reference: PubChem BioAssay AID1159580 (chemical genetic matrix, 2015)
